Compound activity (PubChem)
Shown are actives, neighbours in structure and some others; about 9.6% of the full set was active somewhere.
Ins promoter up: insulin promoter activators in MIN6 cells, imaging, high-content screening, mouse beta cells. 0.3% of 190,000 active. MIN6 insulin promoter-GFP reporter; stronger effect = higher value. AID 1625, 2009. z-score at 5 µM;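 active = z-score above 3 at 5 µM with at least 500 cells counted in the well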
Insulin prom inh: inhibitors of insulin promoter-driven GFP, primary screen, imaging, TRM-6 cells (human fetal islet line), eGFP reporter, cell count; reporter expression induced with tamoxifen; inhibition, % at 2 µM; 0.9% of 130,000 active; AID 1273, 2008;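 active = inhibition above the mean plus 3 SD, with well images judged a real hit on visual review, cut at about 60% in these data, passing the limit was not always enough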
Autophagy mod: autophagy modulators in MEF cells, primary screen, imaging, high-content, MEF GFP-LC3. MEF GFP-LC3 puncta imaging; test concentration mostly 10 µM. calls only at 10 µM (by protocol). 0.98% of 190,000 active. AID 463193, 2010;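 active = percentage of spot-positive cells more than 3 SD above its plate mean, without a fluorescence outlier flag or 80% toxicity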;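 note: spot-positive cell cutoff set from DMSO-treated cells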
HCT116 bCat-KO: primary screen for growth suppressors in beta-catenin knockout HCT116 cells (colon tumor, human) | HCT116 beta-catenin knockout viability, CellTiter-Glo, 60 h; stronger effect = lower value | viability, % at 10 µM | 1.5% of 140,000 active | AID 818, 2007;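 active = viability at or under a set limit, the compound median less 4 SD, cut at about 6% in these data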;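 note: 0% = Hyamine 1622 control at 20 µM and 100% = untreated cell control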
L major viab: Leishmania major promastigote growth inhibition, primary screen | Leishmania major promastigotes, resazurin fluorescence viability | AID 1063, 2008 | inhibition, % at 10 µM | 9% of 200,000 active; in the data active = inhibition above about 50%;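 note: promastigotes grown with compound for 44 hours at 28 °C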
PTEN del growth: growth suppression of PTEN-null HCT116, primary screen, cell-based, CellTiter-Glo; HCT116 PTEN-null viability, 60 h; stronger effect = lower value; viability, % at 10 µM; 1.2% of 140,000 active;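 active = viability at or below a set limit, 4 SD under the median of all tested compounds, cut at about 3.7% in these data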;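 note: PTEN knockout HCT116 line with beta catenin targeted HCT116 as companion control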
Starred values were filed as active, the others as inactive; i = inactive; ? = inconclusive; · = no result given; + = active, no number.

SMILES | Ins promoter up | Insulin prom inh | Autophagy mod | HCT116 bCat-KO | L major viab | PTEN del growth
O=C(CSc1nc2ccccc2o1)NCc1ccc2c(c1)OCO2 | 0.63 | · | · | 74 | -2 | 78
Cc1cccc(/C(N)=N/OC(=O)N2c3ccccc3Sc3ccccc32)c1 | -1.4 | 20 | i | 34 | 71* | 39
Cn1c(NCc2cc(Br)ccc2O)nc2ccccc21 | 0.48 | · | i | 91 | 22 | 83
O=C(NCC(c1ccco1)N1CCN(c2ccccc2F)CC1)OCc1ccccc1 (centres undefined) | -0.84 | · | i | 65 | 1 | 60
Cc1ccc(S(=O)(=O)N2CCOCC2)cc1NC(=O)COC(=O)c1ccc(OCc2c(C)noc2C)cc1 | 0.56 | 40 | i | 100 | 76* | 91
CCCCC(c1nnnn1Cc1ccco1)N1CCN(c2nc3ccccc3s2)CC1 (centres undefined) | -2.5 | · | i | 45 | 97* | 38
O=C(NNC(=O)c1ccc2c(c1)OCO2)NC12CC3CC(CC(C3)C1)C2 | -1.1 | · | i | 86 | -2 | 92
COc1ccc(C2C(C#N)=C(C)NC3=C2S(=O)(=O)c2ccccc23)cc1 (centres undefined) | -0.48 | -147 | i | 83 | 7 | 81
CC1=NN(c2ccc(C)cc2)C(=O)/C1=C\C=C\c1ccccc1 | 0.29 | 57 | i | 3.1* | 100* | 3.0*
Cc1[nH]nc2c1/C(=N\O)CC(C)(C)C2 | 0.99 | · | i | 92 | 0 | 86
Cc1cc(Nc2cccc(Cl)c2)nc(NCc2ccccc2)n1 | -1.4 | · | i | 7 | 100* | 8
CC(=O)Cc1nsc(NC(=O)c2ccc(-c3cccc(C(F)(F)F)c3)o2)n1 | -0.1 | -186 | + | 48 | -8 | 45
Cc1ccc(CNC(=O)C2CCN(S(=O)(=O)c3c(C)noc3/C=C/c3ccco3)CC2)cc1 | -0.63 | · | i | 70 | 93* | 74
O=C(O)c1ccc(NC(=O)C2(c3ccccc3)CCCC2)cc1 | -0.11 | · | · | · | · | ·
Cc1c(C(=O)NC(C)C)c(-c2ccccc2)nn1-c1ccccc1 | ? | -43 | i | 108 | -1 | 105
CC(C)c1ccc(NC(=O)Cc2cn(C)c3ccccc23)cc1 | · | 15 | i | · | 6 | ·
S=C(Nc1cccc2ccccc12)NC1CCCCC1 | 1.3 | -72 | i | · | 99* | ·
O=C(c1ccccc1F)N(Cc1cccnc1)Cc1cc2cc3c(cc2[nH]c1=O)OCCO3 | 0.75 | 20 | i | · | -7 | ·
Cc1ccc(-c2cc(C(=O)NN3CCOCC3)c3cc(Br)ccc3n2)o1 | 0.1 | · | i | · | 12 | ·
O=C(Cn1cnc2cc([N+](=O)[O-])ccc2c1=O)N(Cc1ccccc1)C1CCS(=O)(=O)C1 (centres undefined) | · | · | i | · | 7 | ·
O=C(CCNc1ccc(Cc2ccncc2)cc1)c1cccc([N+](=O)[O-])c1 | -0.64 | · | i | · | 95* | ·
CCCCN1C(=O)C(=Nc2cccc3cnccc23)c2ccccc21 | 0.23 | · | i | · | 77* | ·
CCOc1ccc(NC(=S)NC(C)C(c2ccccc2)N2CCN(C)CC2)cc1 (centres undefined) | 0.23 | -20 | i | · | -7 | ·
Clc1ccccc1N/N=C/c1ccc2c(c1)OCO2 | 0.37 | 64* | i | 68 | -6 | 66
O=C(NNC(=S)NC(=O)C12CC3CC(CC(C3)C1)C2)c1ccncc1 | -0.27 | · | i | 17 | 78* | 16
SMILES | Ins promoter up | Insulin prom inh | Autophagy mod | HCT116 bCat-KO | L major viab | PTEN del growth
O=C(c1cc2sccc2n1Cc1ccc(F)cc1)N1CCCc2ccccc21 | -0.84 | -28 | i | 55 | 78* | 56
CC1(C)CCCN(C(=O)c2ccc3c(c2NCCO)C(=O)c2ccccc2C3=O)C1 | -0.48 | 17 | i | 72 | 100* | 74
CCOc1ccccc1NC(=O)C(OC(=O)c1cc(C)oc1C)c1ccccc1 (centres undefined) | 0.81 | -6 | i | 65 | 85* | 69
O=C(Nc1nc2n(n1)C(c1ccc(Cl)cc1)CC(c1ccc(Cl)cc1)N2)c1ccco1 (centres undefined) | -0.38 | · | i | 47 | 76* | 33
CCc1c(C(=O)N/N=C/c2cn[nH]c2-c2ccc(F)cc2)csc1C | 0.16 | -179 | i | 92 | 0 | 92
CCOC(=O)c1c(NC(NC(=O)C(C)C)C(Cl)(Cl)Cl)sc2c1CCC2 (centres undefined) | 0.53 | -17 | i | 72 | 86* | 65
COc1cc(Br)cc2cc(C(=O)N3CCN(c4ccccn4)CC3)c(=O)oc12 | 0.57 | 21 | i | 95 | -4 | 90
COc1ccc([N+](=O)[O-])cc1NC(=S)NC(NC(C)=O)C(Cl)(Cl)Cl (centres undefined) | -0.13 | · | · | · | · | ·
O=C(OCn1ncc(Cl)c(Cl)c1=O)c1ccc(C(F)(F)F)cc1 | · | -36 | i | 3.4* | 7 | 4
COc1ccccc1/C=N/NC(=O)Cn1cnc([N+](=O)[O-])n1 | · | 20 | i | · | 4 | ·
CCN(CC)S(=O)(=O)c1cc(C(=O)OC)ccc1Cl | 1.4 | · | i | 90 | 6 | 92
CSC1=NCCN1S(=O)(=O)c1ccc(F)cc1 | -0.08 | 0 | i | · | 2 | ·
C=CCOc1ccccc1CNCCNC(=O)c1nonc1N | 0.12 | · | + | · | -5 | ·
NNC(=O)CCc1ccc(S(=O)(=O)N2CCOCC2)cc1 | 0.16 | 81* | i | · | 4 | ·
COC(=O)C1=C(NC(=O)c2cccs2)CCS1 | -0.18 | 27 | i | 96 | -5 | 98
Cc1ccc(OCC(=O)O/N=C(\N)c2ccccn2)cc1C | 0.54 | · | · | · | · | ·
Cc1ccc(S(=O)(=O)[N-]c2nc3ccccc3nc2-n2cc[n+](Cc3ccccc3)c2)cc1 | 0.32 | · | · | · | · | ·
Cc1cc(OCC(O)CN)ccc1Cl (centres undefined) | -0.53 | · | i | · | 92* | ·
N=c1n(Cc2ccc(Cl)cc2)c2ccccc2n1CC(O)COc1ccccc1 (centres undefined) | -1.4 | · | i | · | 100* | ·
O=C(Nc1ccc(Cl)cc1F)c1ccc(COc2c(F)c(F)c(F)c(F)c2F)o1 | 0.22 | · | i | 86 | -9 | 86
Cn1c(=O)c2c(nc(NCc3ccc4c(c3)OCO4)n2Cc2ccccc2)n(C)c1=O | -5.5 | -289 | i | 65 | 1 | 62
Cc1ccc(N=c2c([N+](=O)[O-])nn(-c3ccc4c(c3)OCCO4)n2O)c(Cl)c1 | 0.01 | 40 | i | · | 18 | ·
COc1ccc(CN(C2CCCC2)S(=O)(=O)c2ccc(-n3cnnn3)cc2)cc1 | -0.17 | 83* | i | 83 | 12 | 95
CCn1cc(C(=O)NCCCN2CCCC(C)C2)c(=O)c2cc(S(=O)(=O)N3CCc4ccccc4C3)ccc21 (centres undefined) | -0.38 | -36 | i | · | 100* | ·
O=C(Nc1nnc(C(F)(F)F)s1)C1COc2ccccc2O1 (centres undefined) | -0.69 | -79 | i | 88 | 0 | 90
